Eight sequences from paper PMC7862700, “An all-to-all approach to the identification of sequence-specific readers for epigenetic DNA modifications on cytosine” can be followed below.

What all share (experiment): DAPPL (digital affinity profiling via proximity ligation, sequencing); 10 mM Tris-HCl pH 7.5, 50 mM NaCl, 1 mM DTT, 4% glycerol, room temperature, 30 min; GST-TFs on glutathione beads, 16-mer random dsDNA library, 0.1% formaldehyde crosslink after washing; high values mean tight binding
Conditions in all cases: protein: recombinant; tags: N-terminal GST; dsDNA, one strand shown

For test [1], the target named is T1, FLI1 (Homo sapiens, UniProt Q01543 1-452).
T1 sequence: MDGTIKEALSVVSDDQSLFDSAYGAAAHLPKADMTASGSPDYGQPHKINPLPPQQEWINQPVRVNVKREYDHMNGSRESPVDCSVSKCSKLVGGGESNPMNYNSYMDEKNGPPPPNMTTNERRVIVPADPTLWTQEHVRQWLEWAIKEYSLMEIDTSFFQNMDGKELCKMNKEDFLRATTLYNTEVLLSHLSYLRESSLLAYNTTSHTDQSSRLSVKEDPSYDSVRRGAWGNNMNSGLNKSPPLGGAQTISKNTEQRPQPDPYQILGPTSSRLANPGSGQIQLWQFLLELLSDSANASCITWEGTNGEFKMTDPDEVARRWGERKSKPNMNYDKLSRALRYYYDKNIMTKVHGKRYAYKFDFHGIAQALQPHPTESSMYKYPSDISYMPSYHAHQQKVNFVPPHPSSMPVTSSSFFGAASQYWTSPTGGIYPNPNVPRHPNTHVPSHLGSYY
Put shortly:
(§1)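 Human transcription factors fused to GST were expressed in yeast, captured on glutathione beads, given DNA barcodes and pooled with a GST-only negative control. Pools were incubated with 200 nmole of a 16-mer random double-stranded DNA library in Tris/NaCl/DTT/glycerol buffer at room temperature for 30 min. They were then washed, crosslinked with 0.1% formaldehyde, proximity-ligated (BsaI/T4 ligase, 1 h, 37 °C), PCR-amplified and sequenced on an Illumina NextSeq500. Binding signal is each 6-mer's read frequency for a factor divided by its frequency for the GST control.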

In test [2] the target is T2, ELK1 (Homo sapiens, UniProt P19419 1-428).
T2 sequence: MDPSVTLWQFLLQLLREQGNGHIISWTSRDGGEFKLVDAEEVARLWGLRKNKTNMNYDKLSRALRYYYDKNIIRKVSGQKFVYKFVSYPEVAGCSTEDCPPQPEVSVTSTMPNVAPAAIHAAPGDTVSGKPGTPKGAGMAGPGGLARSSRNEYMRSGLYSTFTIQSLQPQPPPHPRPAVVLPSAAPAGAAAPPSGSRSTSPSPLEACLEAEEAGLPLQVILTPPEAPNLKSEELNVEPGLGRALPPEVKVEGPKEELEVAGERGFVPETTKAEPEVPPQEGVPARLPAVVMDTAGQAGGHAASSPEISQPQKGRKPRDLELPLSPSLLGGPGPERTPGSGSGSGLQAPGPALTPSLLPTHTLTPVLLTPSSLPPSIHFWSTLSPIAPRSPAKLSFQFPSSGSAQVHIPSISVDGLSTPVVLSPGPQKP
In short, it runs like this:
as §1

Test [3] addresses T3, GABPA (Homo sapiens, UniProt Q06546 1-454).
T3 sequence: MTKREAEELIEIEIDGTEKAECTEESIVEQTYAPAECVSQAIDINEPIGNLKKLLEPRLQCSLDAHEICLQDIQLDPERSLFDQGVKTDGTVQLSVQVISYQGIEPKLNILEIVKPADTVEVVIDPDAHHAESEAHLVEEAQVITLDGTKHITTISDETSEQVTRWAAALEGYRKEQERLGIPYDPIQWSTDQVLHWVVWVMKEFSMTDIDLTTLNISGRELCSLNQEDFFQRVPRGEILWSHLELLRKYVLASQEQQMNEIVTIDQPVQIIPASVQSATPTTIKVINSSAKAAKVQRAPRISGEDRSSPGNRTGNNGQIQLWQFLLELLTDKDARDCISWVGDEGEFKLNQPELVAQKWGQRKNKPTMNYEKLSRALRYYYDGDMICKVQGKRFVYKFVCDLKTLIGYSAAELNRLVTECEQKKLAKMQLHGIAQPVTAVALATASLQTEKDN
Put shortly: as §1

Test [4] concerns the target T4, ERG (Homo sapiens, UniProt P11308 1-479).
T4 sequence: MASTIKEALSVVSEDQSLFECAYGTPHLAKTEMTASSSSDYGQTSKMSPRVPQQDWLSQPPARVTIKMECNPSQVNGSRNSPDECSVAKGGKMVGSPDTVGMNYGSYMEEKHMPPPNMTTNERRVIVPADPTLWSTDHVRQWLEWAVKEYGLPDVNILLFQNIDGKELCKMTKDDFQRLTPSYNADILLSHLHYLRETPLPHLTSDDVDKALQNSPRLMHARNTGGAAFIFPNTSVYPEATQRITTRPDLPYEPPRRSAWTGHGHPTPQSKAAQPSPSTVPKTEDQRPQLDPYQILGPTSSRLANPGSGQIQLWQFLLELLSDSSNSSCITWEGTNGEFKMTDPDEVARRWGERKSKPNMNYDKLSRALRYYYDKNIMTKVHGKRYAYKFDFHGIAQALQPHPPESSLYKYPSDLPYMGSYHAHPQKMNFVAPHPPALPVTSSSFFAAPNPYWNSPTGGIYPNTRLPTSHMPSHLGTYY
Put shortly:
as §1

Test [5] concerns the target ELF1 (Homo sapiens, UniProt P32519 1-619). Put shortly: as §1
The target in test [6] is T5, EHF (Homo sapiens, UniProt Q9NZC4 1-300).
T5 sequence: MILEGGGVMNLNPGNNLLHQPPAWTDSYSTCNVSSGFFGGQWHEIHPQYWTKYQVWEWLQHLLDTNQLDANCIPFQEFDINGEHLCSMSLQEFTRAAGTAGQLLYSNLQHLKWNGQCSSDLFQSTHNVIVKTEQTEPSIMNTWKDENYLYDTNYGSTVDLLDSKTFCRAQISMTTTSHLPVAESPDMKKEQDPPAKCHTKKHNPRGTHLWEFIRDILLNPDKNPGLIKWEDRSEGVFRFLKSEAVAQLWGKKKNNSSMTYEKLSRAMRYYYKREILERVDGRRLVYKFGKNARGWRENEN
In short, it runs like this: as §1

For test [7], the target named is SPI1 (Homo sapiens, UniProt P17947 1-270). Put shortly: as §1
For test [8], the target named is SPIB (Homo sapiens, UniProt Q01892 1-262). In short, it runs like this: as §1
Chain of SPIB (Q01892 whole entry): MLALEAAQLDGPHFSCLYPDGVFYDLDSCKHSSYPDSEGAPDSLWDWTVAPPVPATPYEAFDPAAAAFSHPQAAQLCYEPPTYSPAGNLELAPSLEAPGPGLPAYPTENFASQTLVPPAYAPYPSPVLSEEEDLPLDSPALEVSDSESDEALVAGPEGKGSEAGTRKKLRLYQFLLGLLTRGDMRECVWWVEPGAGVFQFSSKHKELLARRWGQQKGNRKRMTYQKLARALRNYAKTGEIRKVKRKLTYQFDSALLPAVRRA
Test [9] addresses T6, ELK3 (Homo sapiens, UniProt P41970 1-407).
T6 sequence: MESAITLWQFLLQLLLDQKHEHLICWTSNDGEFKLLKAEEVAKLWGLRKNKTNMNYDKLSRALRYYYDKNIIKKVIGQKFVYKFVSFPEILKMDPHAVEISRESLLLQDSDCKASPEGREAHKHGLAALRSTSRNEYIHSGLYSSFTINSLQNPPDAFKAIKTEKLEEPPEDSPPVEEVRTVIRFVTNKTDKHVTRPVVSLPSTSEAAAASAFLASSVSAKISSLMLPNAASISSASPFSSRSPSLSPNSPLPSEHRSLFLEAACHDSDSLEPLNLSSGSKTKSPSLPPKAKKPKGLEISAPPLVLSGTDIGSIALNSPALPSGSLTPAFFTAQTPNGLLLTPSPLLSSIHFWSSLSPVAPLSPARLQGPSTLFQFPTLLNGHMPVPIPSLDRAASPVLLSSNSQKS
Put shortly:
as §1

Chain of ELF1 (P32519 whole entry): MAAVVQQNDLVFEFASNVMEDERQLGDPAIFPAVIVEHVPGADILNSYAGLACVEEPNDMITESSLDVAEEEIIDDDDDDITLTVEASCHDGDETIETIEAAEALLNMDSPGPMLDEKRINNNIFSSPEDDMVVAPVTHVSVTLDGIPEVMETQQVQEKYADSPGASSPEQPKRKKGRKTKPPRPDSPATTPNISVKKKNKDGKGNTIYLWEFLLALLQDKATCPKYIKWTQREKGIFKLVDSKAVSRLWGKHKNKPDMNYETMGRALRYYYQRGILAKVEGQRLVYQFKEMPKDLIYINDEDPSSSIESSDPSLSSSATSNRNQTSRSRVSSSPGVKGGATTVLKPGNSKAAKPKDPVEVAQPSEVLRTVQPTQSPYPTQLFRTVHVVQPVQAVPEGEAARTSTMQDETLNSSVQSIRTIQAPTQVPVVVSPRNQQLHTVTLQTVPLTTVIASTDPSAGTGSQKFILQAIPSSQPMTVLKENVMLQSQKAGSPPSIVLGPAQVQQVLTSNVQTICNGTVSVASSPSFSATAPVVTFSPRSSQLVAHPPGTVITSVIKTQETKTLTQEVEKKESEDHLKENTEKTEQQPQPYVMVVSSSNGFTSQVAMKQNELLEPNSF

For the sequence TTTAAG, the binding signal in test [1] is 1.3 fold enrichment (6-mer frequency, TF over GST control); in test [2] it was 1.33 fold enrichment (6-mer frequency, TF over GST control); in test [3] it was 1.38 fold enrichment (6-mer frequency, TF over GST control); in test [4], 1.33 fold enrichment (6-mer frequency, TF over GST control); in [5] it was 1.34 fold enrichment (6-mer frequency, TF over GST control); in test [6], 1.27 fold enrichment (6-mer frequency, TF over GST control). Besides, the binding signal was 1.42 fold enrichment (6-mer frequency, TF over GST control) in [7]; 1.31 fold enrichment (6-mer frequency, TF over GST control) in test [8]; 1.46 fold enrichment (6-mer frequency, TF over GST control) in test [9].

On to TGCTGG, for which the binding signal is 1.08 fold enrichment (6-mer frequency, TF over GST control) in test [1]; 1.09 fold enrichment (6-mer frequency, TF over GST control) in test [2]; 1.08 fold enrichment (6-mer frequency, TF over GST control) in test [3]; 1.01 fold enrichment (6-mer frequency, TF over GST control) in test [4]; 1.11 fold enrichment (6-mer frequency, TF over GST control) in test [5]; 1.11 fold enrichment (6-mer frequency, TF over GST control) in test [6]. For the same sequence, the binding signal in test [7] is 1.19 fold enrichment (6-mer frequency, TF over GST control); in test [8], 1.1 fold enrichment (6-mer frequency, TF over GST control); in [9] it was 1.14 fold enrichment (6-mer frequency, TF over GST control).

For the sequence TTAAAG, the binding signal in [1] was 1.17 fold enrichment (6-mer frequency, TF over GST control); in test [2], 1.11 fold enrichment (6-mer frequency, TF over GST control); in [3], 1.26 fold enrichment (6-mer frequency, TF over GST control); in [4], 1.1 fold enrichment (6-mer frequency, TF over GST control); in test [5], 1.19 fold enrichment (6-mer frequency, TF over GST control); in [6], 1.18 fold enrichment (6-mer frequency, TF over GST control). For the same sequence, the binding signal in test [7] is 1.12 fold enrichment (6-mer frequency, TF over GST control); in test [8] it was 1.19 fold enrichment (6-mer frequency, TF over GST control); in test [9], 1.09 fold enrichment (6-mer frequency, TF over GST control).

Regarding TCCAAG, the binding signal in test [1] was 1.16 fold enrichment (6-mer frequency, TF over GST control); in test [2], 1.1 fold enrichment (6-mer frequency, TF over GST control); in [3], 1.16 fold enrichment (6-mer frequency, TF over GST control); in test [4], 1.02 fold enrichment (6-mer frequency, TF over GST control); in [5], 1.17 fold enrichment (6-mer frequency, TF over GST control); in test [6] it was 1.06 fold enrichment (6-mer frequency, TF over GST control). For the same sequence, the binding signal in [7] was 1.03 fold enrichment (6-mer frequency, TF over GST control); in test [8] it was 1.09 fold enrichment (6-mer frequency, TF over GST control); in test [9], 1.08 fold enrichment (6-mer frequency, TF over GST control).

As to ATTTTA, the binding signal in test [1] is 1.32 fold enrichment (6-mer frequency, TF over GST control); in [2], 1.16 fold enrichment (6-mer frequency, TF over GST control); in test [3] it was 1.3 fold enrichment (6-mer frequency, TF over GST control); in test [4], 1.29 fold enrichment (6-mer frequency, TF over GST control); in test [5], 1.29 fold enrichment (6-mer frequency, TF over GST control); in test [6], 1.32 fold enrichment (6-mer frequency, TF over GST control). For the same sequence, the binding signal in test [7] is 1.34 fold enrichment (6-mer frequency, TF over GST control); in test [8], 1.35 fold enrichment (6-mer frequency, TF over GST control); in [9], 1.31 fold enrichment (6-mer frequency, TF over GST control).

With CTTTGG, the binding signal in test [1] was 1.15 fold enrichment (6-mer frequency, TF over GST control); in test [2] it was 1.12 fold enrichment (6-mer frequency, TF over GST control); in test [3], 1.21 fold enrichment (6-mer frequency, TF over GST control); in [4], 1.07 fold enrichment (6-mer frequency, TF over GST control); in test [5], 1.17 fold enrichment (6-mer frequency, TF over GST control); in [6], 1.11 fold enrichment (6-mer frequency, TF over GST control). Moreover, the binding signal in test [7] is 1.21 fold enrichment (6-mer frequency, TF over GST control); in test [8], 1.04 fold enrichment (6-mer frequency, TF over GST control); in [9], 1.13 fold enrichment (6-mer frequency, TF over GST control).

Take TCTCCA: the binding signal was 1.52 fold enrichment (6-mer frequency, TF over GST control) in [1]; 1.46 fold enrichment (6-mer frequency, TF over GST control) in test [2]; 1.56 fold enrichment (6-mer frequency, TF over GST control) in [3]; 1.37 fold enrichment (6-mer frequency, TF over GST control) in test [4]; 1.43 fold enrichment (6-mer frequency, TF over GST control) in test [5]; 1.55 fold enrichment (6-mer frequency, TF over GST control) in [6]. In addition, the binding signal in test [7] is 1.57 fold enrichment (6-mer frequency, TF over GST control); in test [8], 1.44 fold enrichment (6-mer frequency, TF over GST control); in test [9], 1.59 fold enrichment (6-mer frequency, TF over GST control).

Regarding ATTTGA, the binding signal in test [1] is 1.34 fold enrichment (6-mer frequency, TF over GST control); in test [2], 1.1 fold enrichment (6-mer frequency, TF over GST control); in [3], 1.26 fold enrichment (6-mer frequency, TF over GST control); in [4], 1.23 fold enrichment (6-mer frequency, TF over GST control); in test [5], 1.12 fold enrichment (6-mer frequency, TF over GST control); in test [6], 1.27 fold enrichment (6-mer frequency, TF over GST control). Further, the binding signal in [7] is 1.17 fold enrichment (6-mer frequency, TF over GST control); in [8] it was 1.36 fold enrichment (6-mer frequency, TF over GST control); in test [9], 1.05 fold enrichment (6-mer frequency, TF over GST control).
